# According to PubChem BioAssay (NCATS):
# Values joined by “and” are separate entries in the source; they are usually repeats but may differ in a detail not shown here. Identical values can stand only once. Inconclusive results are not listed. Active and inactive are the calls of the source. Calls come from the whole dose curve; as a rule, active = well fitted cell-killing curve with a large enough effect; inconclusive = small, poorly fitted or top-dose-only effect; inactive = flat fitted curve, though single readings scatter.
# Experiment: Cellular viability qHTS for adrenocortical cancer (ACC) cell line SW-13 (AID 1963989); note: nearly all actives have a fitted effect of over 65% in size;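 for activity (max response): cells grown in serum-free medium with ITS supplement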
# Conditions: SW-13 ACC cells viability, CellTiter-Glo, 48 h; activity (max response): hits give low values
# Procedure, shortened: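 IC50 and maximal-response values come from four-parameter logistic fits of titration data. SW-13 cells in serum-free medium received compounds (up to 46 uM final) for 48 h before CellTiter-Glo luminescence.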
# % is set by controls: 0 for no effect and ±100 for the full control effect; potency is the fitted concentration of half-maximal effect.
SMILES,activity (max response),Potency
C[C@@]12CCC[C@H]1[C@@H]1CC[C@H]3C[C@@H](O)CC[C@]3(C)[C@H]1CC2,-0.85% (inactive),
O=C(CCNC(=O)c1ccc(OC(F)(F)F)cc1)N[C@@H]1CCCc2ccccc21,-26.4% (inactive),
CCOC(=O)c1ccc(O)cc1,9.4% (inactive),
N[C@@H](CCC(=O)O)C(=O)N[C@@H](Cc1c[nH]c2ccccc12)C(=O)O,9.67% (inactive),
O=C(Nc1ccc2c(c1)CCN(Cc1ncn[nH]1)C2)c1ccccc1-c1ccc(C(F)(F)F)cc1,-15.2% (inactive),
COc1ccc(C(=O)N2CCN(C(=O)/C=C/c3ccc(Br)cc3)CC2)cc1,-12.8% (inactive),
Nc1ccc2cc3ccc(N)cc3nc2c1,,6510 nM (active)
Cc1c(CN2CCN(C(=O)[C@H](C)O)CC2)sc2c(N3CCOCC3)nc(-c3cnc(N)nc3)nc12,,631 nM (active)
O=C(CCCCCCCCC#CI)Oc1ccccc1,-0.224% (inactive),
COc1cc2c(cc1OC)CN(C(=O)[C@H](C)N[C@@H](CCc1ccccc1)C(=O)O)[C@H](C(=O)O)C2,4.46% (inactive),
Cn1c(-c2ccccc2C(F)(F)F)nnc1C12CCC(c3noc(C4CC(F)(F)C4)n3)(CC1)CC2,-6.22% (inactive),
CCCc1c(OCCCCc2nn[nH]n2)ccc(C(C)=O)c1O,-4.43% (inactive),
CCCN1C[C@H](CSC)C[C@@H]2c3cccc4[nH]cc(c34)C[C@H]21,-4.04% (inactive),
COc1ccc([C@@H](O)[C@@H](C)Oc2ccc([C@H]3O[C@H](c4ccc(O[C@H](C)[C@H](O)c5ccc(OC)c(OC)c5)c(OC)c4)[C@H](C)[C@H]3C)cc2OC)cc1OC,,316 nM (active)
CCC(C)CNCC(=O)N1CCc2sccc2C1c1cccc(C)n1 (stereo unspecified),11.1% (inactive),
CCCCC[C@H](O)/C=C/[C@H]1[C@H](O)CC(=O)[C@@H]1CCCCCCC(=O)O,1.24% (inactive),
C=CC(=O)N1C[C@H](Nc2ncnc3[nH]ccc23)CC[C@@H]1C,-23.7% (inactive),
O=C(OCC(COC(=O)c1cccnc1)(COC(=O)c1cccnc1)COC(=O)c1cccnc1)c1cccnc1,-1.24% (inactive),

SMILES,activity (max response),Potency
Cc1ccc(O)c2ncccc12,11.9% (inactive),
OC(CCCN1CCCCC1)(c1ccccc1)c1ccccc1,-5.81% (inactive),
C[C@H]1C[C@@H]2[C@H]([C@@H](O)C[C@@]3(C)[C@H]2CC[C@]3(O)C(=O)CO)[C@@]2(C)C=CC(=O)C=C12,8.4% (inactive) and 9.49% (inactive),
Cc1ccc(NS(=O)(=O)c2ccc3c(c2)C2C=CCC2C(c2ccc(C(=O)O)cc2)N3)cc1C (stereo unspecified),-1.16% (inactive),
CN1CC[C@H](c2c(O)cc(O)c3c(=O)cc(-c4ccccc4Cl)oc23)[C@H](O)C1,,184 nM (active)
CC(C)CCOC(=O)c1ccc(N(C)C)cc1,5.28% (inactive),
CCCCCCCCCCCCOCCO,0.306% (inactive),
CN1CCC[C@@H]1Cc1c[nH]c2ccc(CCS(=O)(=O)c3ccccc3)cc12,-0.887% (inactive),
COCCNCc1ccc(-c2cc3nccc(Oc4ccc(NC(=O)C5(C(=O)Nc6ccc(F)cc6)CC5)cc4F)c3s2)nc1,,3550 nM (active)
OCc1ccc(Cl)cc1Cl,-2% (inactive),
CCc1oc2ccccc2c1C(=O)c1cc(I)c(O)c(I)c1,,5800 nM (active)
O=C(Nc1ccccc1)Nc1ccc(-c2ccc(C(=O)[C@@H]3CCC[C@H]3C(=O)O)cc2)cc1,-19.9% (inactive),
CC(=O)Oc1cccc2c1C(=O)c1c(OC(C)=O)cc(C(=O)O)cc1C2=O,-7.7% (inactive),
CC#Cc1cncc(-c2ccc3c(c2)[C@@]2(N=C(C)C(N)=N2)C2(CCC(OC)CC2)C3)c1 (stereo partly specified),-4.31% (inactive),
CN1C(=O)N[C@@H](Cc2c[nH]c3c(Cl)cccc23)C1=O,-3.59% (inactive),
CC[C@H]1OC(=O)[C@H](C)C(=O)[C@H](C)[C@@H](O[C@H]2O[C@H](C)C[C@H](N(C)C)[C@H]2O)[C@](C)(OC)C[C@@H](C)C(=O)[C@H](C)[C@H]2N(CCCCn3cnc(-c4cccnc4)c3)C(=O)O[C@]12C,-18.8% (inactive),
C[C@]12CC[C@@H]3c4ccc(O)cc4CC[C@H]3[C@@H]1C[C@@H](O)[C@@H]2O,-7.09% (inactive),
CO[C@H]1C=CO[C@@]2(C)Oc3c(C)c(O)c4c(O)c(c(/C=N/N5CCN(C)CC5)c(O)c4c3C2=O)NC(=O)/C(C)=C\C=C[C@H](C)[C@H](O)[C@@H](C)[C@@H](O)[C@@H](C)[C@H](OC(C)=O)[C@@H]1C,-17.1% (inactive),
